From ChEMBL document CHEMBL4888484, “Replenishing the malaria drug discovery pipeline: Screening and hit evaluation of the MMV Hit Generation Library 1 (HGL1) against asexual blood stage Plasmodium falciparum ,using a nano luciferase reporter read-out” (2022)
Among all 150,000 compounds or so, about 540 (0.36%) showed an effect of 50% or more. This is one part of a sample in which strong results are shown more often than they occur.

The molecules below were run on Plasmodium falciparum (assay: Primary screen in NF54 nanoGlo assay, in single point, at 2uM, 72h; a lower Z score goes with more inhibition). Conditions: timepoint 72 hour.
Type: functional, Erythrocyte

SMILES	% Inhibition	Z score
CC1CCC(C(C)C)C(OC(=O)COC(=O)c2ccncc2)C1 (stereo unspecified)	-10%	1.31
Cc1nncn1C1CCN(S(=O)(=O)c2ccc(Cl)cc2)CC1	-11%	1.89
Cc1cc(=O)c(C(=O)Nc2ccnc(NC(=O)OC(C)(C)C)c2)c[nH]1	-2%	0.38
COc1ccccc1-c1nnc2c3ccc(Cl)cc3nc(N3CCN(C(=O)c4ccc(C)cc4)CC3)n12	-13%	1.38
Cc1cccc(C(NC(=O)[C@@H]2CCCO2)C(F)(F)F)c1 (stereo partly specified)	-6%	0.81
Cc1c(C(=O)NC2CC2)cc(-c2ccccc2)n1C	55%	0.53
Cc1c(-c2cnn(C)c2)cc(C#N)n1C(F)F	-7%	1.32
Cc1cnccc1NCCNC1CCN(c2ccc(Cl)cc2)CC1	99%	-17.94
CC(NC(CC1CCC1)c1ccccc1)c1cn(C)nn1 (stereo unspecified)	6%	-0.82
O=C(N/C(=N\c1ccc(F)cc1)N1CCN(Cc2cccc(F)c2)CC1)c1ccccc1	2%	-0.32
FC(F)(F)c1cccc(Nc2c3ccccc3nc3ccccc23)c1	10%	-0.85
C[C@@]1(C(=O)NCc2ccccc2)Cn2nc(-c3ccccc3)cc2C(=O)N1c1ccc2c(c1)OCCO2	52%	-8.25
COc1ccc(C(=O)c2ccccc2C(=O)Nc2cn[nH]c2)cc1	-8%	1.57
Fc1ccc(C2=C[C@@H](c3ccc(Cl)cc3)N3N=C(c4ccc(Cl)cc4)NC3=N2)cc1	96%	-14.66
Cc1[nH]c2ncnc(NC(=O)c3cccc(-n4ccnn4)c3)c2c1C	65%	-1.3
C[C@@H](NCCCn1ccnc1)c1ccc(Cl)cc1	-4%	0.5
Cc1ccccc1C(=O)Cc1ncc[nH]1	87%	-5.77
O=C(c1ccncc1F)N1CCCC[C@@H]1CCc1ccccn1	-23%	2.29
O=C(Nc1ccc(N2CCOCC2)cc1)[C@H]1CCN(c2cn[nH]c(=O)c2)C1	-14%	1.91
COc1cc(-c2cc(-c3cccnc3)c3c(ccc4ccccc43)n2)cc(Cl)c1O	18%	-2.48
COc1ccc(-c2nn3c(N4CCCCCC4)cc(C)nc3c2C)cc1OC	-8%	1.59
COc1ccccc1Nc1c2c(nc3ccc(NC(=O)c4ccc5c(c4)OCO5)cc13)CCCC2	2%	-0.26

SMILES	% Inhibition	Z score
O=C(Nc1ccc(-n2cnnn2)cc1)c1coc(-c2ccccc2)n1	-6%	1.22
Fc1ccc(COc2cccc(CNCCN3CCOCC3)c2)cc1	33%	1.13
CN(C)CC(O)COc1ccc(S(=O)(=O)c2ccc(OCC(O)CN(C)C)c(Cl)c2)cc1Cl (stereo unspecified)	54%	-6.62
Cc1ccc(CCN2CCC[C@@H]2C(=O)O)cc1	3%	-0.5
CCN1CCN(Cc2cccc3cccnc23)C(C)(C)C1=O	-9%	1.65
C[C@@H](c1cccnc1)N(C)CC(=O)Nc1nccs1	9%	-1.03
O=C(O)c1ccc(Nc2c3ccccc3nc3ccccc23)cc1	-3%	0.3
Cc1ccc(N2S(=O)(=O)c3ccccc3S2(=O)=O)cc1	4%	-0.44
COCc1cnc(NC(=O)NC2(c3ncccn3)CCOCC2)s1	52%	-0.94
COc1ccc(C(=O)N[C@H]2CCN(c3cc(-c4ccc(Cl)cc4)n[nH]3)C2)c(C)c1	-20%	2
Cc1nc[nH]c1CN(Cc1c(C)nn(C)c1C)C(C)C	-7%	0.99
Cc1ccsc1-c1nccn1CCNC(=O)c1ccc(F)cc1	-3%	0.58
CN1CCC(N2CCC[C@H]2c2nc(-c3ccc(F)cn3)no2)CC1	15%	-1.76
CCc1cc(N2CCCO2)nc(-c2ccncc2)n1	1%	-0.06
Cc1cccc(NC(=O)CN2CC(=O)NC[C@H]2c2ccccc2)c1C	-6%	0.77
Cc1ccc(N2CCCC2=O)cc1NC(=O)N1CCC(c2n[nH]cc2C)CC1	-8%	1.78
CCc1cccc(C)c1NC(=O)Cn1cc(-c2ccccc2)c2ncn(CC)c(=O)c21	4%	-0.57
Cc1ccc(-n2nc(C)cc2NS(=O)(=O)c2c(C)nn(C(C)C)c2C)nn1	-9%	1.42
Clc1cccc(-c2ccc(CN3CCN([C@H]4CCNC4)CC3)o2)c1	-17%	1.55
N#Cc1ccccc1OCCN1CCS(=O)(=O)CC1	-3%	0.38
CCc1nccc(-c2nccn2CCOc2ccccc2F)n1	-5%	0.87
CN(C)C(=NCCC1CCCC1)N(C)C	-7%	0.94

SMILES	% Inhibition	Z score
Cc1cc(=O)[nH]c(-n2nc(C3CC3)cc2NC(=O)c2ccc(C(C)(C)C)cc2)n1	57%	-4.8
C[C@H]1[C@@H]2[C@@H](O)C([C@H](C)C(=O)NC3CCCC3)CC[C@@]2(C)CC[C@@H]1NC(=O)c1ccc(C#N)cc1 (stereo partly specified)	37%	1.5
COc1ccc(CN2C[C@H]3CC[C@@H](C2)N(C(=O)c2nc(C)c[nH]2)C3)cc1	-2%	0.32
CCCC(CCC)C(=O)Nc1ccc(O)cc1C(=O)O	40%	-0.25
Cc1ccc(N2C(=O)C[C@]3(CC3(c3ccccc3)c3ccccc3)C2=O)cc1	73%	-0.64
O=C(c1ccccc1)C1C(c2ccccc2)N1C(=O)c1cccc(Cl)c1 (stereo unspecified)	-7%	0.84
Oc1ccccc1-c1cc(-c2ccccc2)c2c(ccc3ccccc32)n1	-5%	0.64
CON1CCC(C(=O)NC2c3ccccc3CCC2C)CC1 (stereo unspecified)	0%	-0.03
CCOc1ccc(-c2nc(Cn3ccnn3)co2)cc1	-6%	1.08
CN1CCCC[C@@H]1CNC(=O)c1ccc2nc(-c3ccc(F)cc3)cn2c1	-5%	0.91
COc1ccnc(CN2CCC[C@H](C(=O)c3cc(C)c(OC)c(C)c3)C2)c1OC	8%	-1.25
CCNC(=O)N1CCN(c2ccc(-c3noc(C(F)(F)F)n3)cn2)CC1	12%	-1.6
COc1ccc(-c2c(-c3cccc(OC)c3)[nH]c3c2c(=O)[nH]c(=O)n3C)cc1	90%	-8.97
O=C(CNC(=O)c1cnccn1)NCCc1c[nH]c2ccc(F)cc12	-5%	0.67
O=S(=O)(c1cccs1)N1CC[C@H](n2ccnn2)C1	-9%	1.54
C=C1C(C)C2C(Cc3c[nH]c4ccccc34)NC(=O)C23C(=O)CC(O)C(O)CC(C)C/C=C/C3C1O (stereo unspecified)	67%	-7.59
c1ccc(-c2cc([C@@H]3NCCc4[nH]cnc43)on2)cc1	-4%	0.56
Cc1ccsc1-c1noc([C@H]2CCc3nccn3C2)n1	-5%	0.62
Cc1cccc2ncc(C(=O)N[C@@]34COC[C@@H]3C4)n12	-12%	1.31
COCCN1C[C@@H](c2nc(C3CCOCC3)n[nH]2)CCC1=O	-5%	0.81
Cc1ccc(NCc2n[n+](CC(=O)c3ccccc3)c3n2CCCCC3)cc1	-40%	4.69
CCN(CC)C(=O)c1cnc2snc(C)c2c1N1CCC(C(=O)Nc2ccc(Br)c(C)c2)CC1	1%	-0.18

SMILES	% Inhibition	Z score
Fc1ccc([C@@H]2CCN2CCn2cc(Cl)cn2)cc1	12%	-1.59
O=C(C[n+]1ccccc1-c1nc(-c2ccc(Cl)cc2)cs1)c1ccccc1	-7%	1
C[C@@H](C(=O)Nc1ncc[nH]1)c1ccc2c(c1)[nH]c1ccc(Cl)cc12	69%	-1.75
Cc1noc(C)c1N(C)C(=O)Nc1cccnc1	-2%	0.36
OC(CNC1CCCNc2ccccc21)c1ccc(Cl)s1 (stereo unspecified)	57%	-4.74
CC(=O)Nc1ccccc1CN(Cc1ccc(F)cc1F)C1CC1	9%	-0.85
Cc1cnc([C@H](C)N2CCC(S(=O)(=O)N3CCCC3)CC2)o1	-14%	2.67
CCN1C(=O)c2ccccc2N2C(=O)CC[C@@]12C(=O)Nc1nccs1	8%	-0.95
Cc1ccc2c(C(=O)N3CCCCC3)cc(-c3cncnc3)nc2c1C	3%	-0.37
COc1cc(NC(=O)N2Cc3cn[nH]c3CC(C)(C)C2)c(C)c(OC)c1	13%	-1.52
C[N+]1(C/C=C/C(O)(c2ccccc2)c2ccccc2)CCCCC1	12%	-1.05
C=C1C2CCC3(C4C[C@@H]5[C@@]6(C)CCC[C@]5(C3[C@H]2O)[C@@H]4N(CC)C6)[C@@H]1O (stereo partly specified)	31%	-3.48
COc1ccc(CC(=O)N2CCCS(=O)(=O)C[C@H]2C2CC2)nc1	-1%	0.08
CC(C)OCC(=O)Nc1ccn(CCCn2ccnc2)n1	-7%	1.24
CCn1nc(-c2ccc(OC)cc2F)cc1C(=O)NCCN1CCCCC1	-17%	2.1
COc1ccc(-c2cc3n(n2)C[C@@](C)(C(=O)NCc2ccccc2)N(Cc2ccccc2Cl)C3=O)cc1	17%	-2.69
O=C(Nc1c(S(=O)(=O)c2ccccc2)c2nc3ccccc3nc2n1CCc1ccccc1)c1ccc(Cl)cc1	101%	-8.88
Cc1cc(CN(C)C(=O)[C@H]2CC(=O)N(c3ccccc3)C2)no1	-3%	0.62
Cc1ccc(-c2nccn3cc(C(=O)N4CCCCC4)nc23)cc1	-2%	0.32
CCn1cnc2c(N3CCC[C@H](c4ccncc4)C3)ncnc21	76%	-10.16
CCC(CC)n1nc(C(=O)NCC23CCCN2CCC3)cc1C	-15%	2.13
NC1CCC(C(=O)NCC2(c3ccccc3Cl)CCOCC2)C1 (stereo unspecified)	8%	-1.21
